MsrA inh: bovine MsrA inhibition; inhibition, % at 15.5 µM; purified bovine MsrA, absorbance read-out; AID 651718; 0.75% of 360,000 active
MsrA act: activates bovine MsrA enzyme; purified bovine MsrA, absorbance read-out; activation, % at 10.6 µM; 0.3% of 360,000 active; in the data active means activation above about 7.5%
PKA-R1A activ: activates the PKA-R1A holoenzyme complex; PKA-R1A dissociation, Cy5-IP20 fluorescence polarization; scaled: DMSO 0%, 113 µM cGMP 100%; 0.083% of 340,000 active; activation, % at 11.4 µM; P00514+P68181;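 active means percent activation above the mean of all tested compounds plus 3 SD, cut at about 19% in these data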;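 further: higher means more PKAc released from R1A so a rise in polarization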
PKA-R2B act: activators of human PKA-R2B complex. AID 504700. PKA-R2B holoenzyme dissociation, Cy5-IP20 fluorescence polarization; R2B truncated from residue 108, S112A mutant; 0% DMSO only, 100% 113 µM cGMP. 0.079% of 340,000 active. activation, % at 11.4 µM;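 active means activation above a cutoff set at the mean over all compounds plus 3 SD, cut at about 18% in these data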;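 further: higher means more holoenzyme dissociation and a rise in polarization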
Target sequence (P31323 whole entry, looked up, other chains not shown, the tested form may be a part): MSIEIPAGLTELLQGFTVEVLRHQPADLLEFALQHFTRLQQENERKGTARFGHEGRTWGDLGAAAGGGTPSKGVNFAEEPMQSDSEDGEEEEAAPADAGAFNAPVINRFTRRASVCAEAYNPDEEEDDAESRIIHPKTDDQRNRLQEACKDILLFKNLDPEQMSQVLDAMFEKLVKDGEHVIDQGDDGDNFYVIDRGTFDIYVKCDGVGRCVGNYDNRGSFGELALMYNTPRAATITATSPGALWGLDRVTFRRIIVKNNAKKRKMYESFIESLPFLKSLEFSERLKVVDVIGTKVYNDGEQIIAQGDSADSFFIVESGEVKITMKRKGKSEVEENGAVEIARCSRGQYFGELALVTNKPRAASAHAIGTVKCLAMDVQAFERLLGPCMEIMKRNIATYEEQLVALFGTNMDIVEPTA
MsrA conf: bovine MsrA inhibition, confirmed. shares compounds with MsrA inh. purified bovine MsrA, absorbance read-out. inhibition, % at 15.5 µM. 41% of 2,300 active. AID 651822;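 further: coupled to thioredoxin reductase with NADPH and selenocystamine and DMSO as substrate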
A number is an active result; i = inactive; nt = no result given. Most compounds without a hit are left out; they make up all but 1.1% or so of the library. Unless noted, no stated cut-off is given here; in the data, active means inhibition above about 4.5%; inactive means the rest.

SMILES | MsrA inh | MsrA act | PKA-R1A activ | PKA-R2B act | MsrA conf
S=C1NC2(CCCC2)Nc2ccccc21 | 9.1 | i | i | i | 8.7
O=[N+]([O-])c1ccc(Nc2ccccc2O)c([N+](=O)[O-])c1 | 5.7 | i | i | i | 7.2
NC(=S)N/N=C/C=C/c1ccccc1 | 5.2 | i | i | i | i
CCOC(=O)C1=C(c2ccccc2)OC(N)=C(C#N)C1c1ccco1 (centres undefined) | 6.3 | i | i | i | i
O=Cc1ccc(-c2ccc(C(=O)O)cc2)o1 | 7.2 | i | i | i | i
CC1CC(=O)C2=C(C1)Nc1ccccc1N(C(=O)COc1ccccc1)C2c1ccco1 (centres undefined) | i | i | i | i | nt
COc1ccc(-c2ccc3c(n2)CCCN3S(=O)(=O)c2ccc(F)cc2)cc1 | i | nt | nt | nt | nt
O=C(O)COc1ccccc1C=NNC(=O)c1ccc(NS(=O)(=O)c2cccs2)cc1 | 5.9 | i | i | i | i
COc1cc(N2C[C@@]3(O)CC[C@@H](O)[C@@H](OC)[C@@H]3[C@@](C)(O)[C@@H]2CC=C(C)C)cc(OC)c1OC | i | nt | nt | nt | nt
COc1ccc(/C=N/N2C(=N)SCC2=O)cc1 | 6.3 | i | i | i | i
COc1ccc(OC)c(C2=NOC(C(=O)Nc3cc(C)on3)C2)c1 (centres undefined) | i | i | i | i | nt
Cc1noc(C)c1S(=O)(=O)N(CC(=O)NCCc1ccccc1)c1ccc(C(C)C)cc1 | i | i | i | i | nt
C(=N\Nc1nc2ccccc2s1)/c1ccco1 | 6.2 | i | i | i | 5.5
CCCCOc1ccc(-c2csc(N)n2)cc1[N+](=O)[O-] | 9.4 | i | i | i | i
CO/N=C/C(C#N)=C/c1ccc(OC)cc1 | 6.7 | i | i | i | 4.8
COc1cccc2cc(C(=O)Oc3ccc(NC(C)=O)cc3)c(=O)oc12 | 4.7 | i | i | i | i
CC(C)(C)NC(=O)COC(=O)/C=C/c1ccc(F)cc1 | i | i | i | i | nt
Cc1cc(NS(=O)(=O)c2ccc(NC(=O)c3cnc4sccn4c3=O)cc2)nc(C)n1 | i | i | i | i | nt
Cn1cnc2c(N/N=C/c3cccs3)ncnc21 | 5.2 | i | nt | nt | 6.9
O=C(Cn1cnc2c(cnn2-c2ccc(F)cc2)c1=O)N1CCN(c2ccccc2F)CC1 | i | i | i | i | nt
Cc1ccc(/C=N/Nc2ccc(Cl)nn2)cc1 | i | i | i | i | nt
O=C(NCCN1C(=O)S/C(=C\c2ccc(OC(F)F)cc2)C1=O)c1cnccn1 | 5.1 | i | i | i | i
CCOC(=O)c1cnc(/N=C/N(C)C)s1 | 5.0 | i | i | i | i
CCN(CC)c1ccc(/C=N/NC(=O)c2ccc3nc[nH]c3c2)cc1 | i | i | i | i | nt
CN(c1ccc(NC(=O)CCc2cn(Cc3ccc(Br)cc3)c3ccccc23)cc1)c1ccccn1 | i | nt | nt | nt | nt
SMILES | MsrA inh | MsrA act | PKA-R1A activ | PKA-R2B act | MsrA conf
COc1ccc(N2C(=O)c3n[nH]c(C)c3C2c2cccc(C(F)(F)F)c2)cc1 (centres undefined) | i | nt | nt | nt | nt
O=C(Nc1ccccc1)c1cc(C2CCCCN2S(=O)(=O)c2ccccc2)on1 (centres undefined) | i | i | nt | nt | nt
COc1ccc(/C=C/C(=O)NC(=S)NNC(=O)c2cccnc2)cc1OC | 5.6 | i | i | i | 5.6
O=C(N/N=C/c1ccc(-n2ccnc2)cc1)c1cccs1 | i | i | i | i | nt
CO[C@@H]1CN(C)C(=O)c2ccc(NC(=O)C3CCCC3)cc2OC[C@@H](C)N(Cc2ccc(F)cc2)C[C@H]1C | i | nt | nt | nt | nt
C/C(=N\Nc1ccc(C(=O)O)cc1)c1ccc(-n2ccnc2)cc1 | 6.5 | i | i | i | 4.5
COc1ccccc1C(=O)N1CCC2CCN(C(=O)c3ccccc3)C2C1 (centres undefined) | i | nt | nt | nt | nt
CN(C)c1ccc(/C=C/C=N/Nc2nc(N3CCOCC3)nc(N3CCOCC3)n2)cc1 | 6.0 | i | i | i | i
CCOC(=O)CC(C)(C)/C(C)=N/Nc1ccc([N+](=O)[O-])cc1[N+](=O)[O-] | 9.8 | i | i | i | 13.0
CC(/C=N/Nc1nc(N2CCCCC2)nc(N2CCCCC2)n1)=C\c1ccccc1 | i | i | i | i | nt
CN1c2ccsc2/C(=N/NC(=O)c2c(F)cccc2F)CS1(=O)=O | i | i | i | i | nt
O=C(CCl)N1c2ccccc2Sc2c1ccc1ccccc21 | i | i | i | i | nt
CSc1nc(-c2ccccc2)cc(C)c1C#N | i | i | i | i | nt
O=C(CCc1c[nH]c2ccccc12)Nc1ccc(Nc2ccccc2)cc1 | i | nt | nt | nt | nt
